USP17 inh = human USP17-like deubiquitinase inhibition. A8MUK1. purified USP17, Ub-rhodamine cleavage fluorescence, 3 h. inhibition, % at 50 µM. 47,000 compounds, 6.5% hits. AID 1645855
USP30 block = blocks human USP30 ubiquitin-rhodamine cleavage; Q70CQ3; purified USP30, Ub-rhodamine cleavage fluorescence; inhibition, % at 25 µM; 47,000 compounds, 5.3% hits
Target sequence (Q70CQ3 whole entry, looked up): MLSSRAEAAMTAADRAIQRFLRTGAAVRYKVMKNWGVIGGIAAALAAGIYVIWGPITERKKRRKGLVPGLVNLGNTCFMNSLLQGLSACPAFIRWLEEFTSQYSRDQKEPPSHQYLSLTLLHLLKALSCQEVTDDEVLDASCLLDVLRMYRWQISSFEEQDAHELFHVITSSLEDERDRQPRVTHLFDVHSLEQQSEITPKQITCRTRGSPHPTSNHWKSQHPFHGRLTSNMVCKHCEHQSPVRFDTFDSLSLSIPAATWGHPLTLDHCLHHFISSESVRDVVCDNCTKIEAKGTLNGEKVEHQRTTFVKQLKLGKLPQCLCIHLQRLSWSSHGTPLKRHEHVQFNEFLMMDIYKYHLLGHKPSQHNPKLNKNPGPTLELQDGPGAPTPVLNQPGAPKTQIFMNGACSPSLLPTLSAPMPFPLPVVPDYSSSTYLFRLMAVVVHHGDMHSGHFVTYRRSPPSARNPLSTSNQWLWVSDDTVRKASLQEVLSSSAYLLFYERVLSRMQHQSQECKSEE
USP28 block = human USP28 deubiquitinase inhibition | Q96RU2 | purified USP28, Ub-rhodamine cleavage fluorescence, 30 min | inhibition, % at 25 µM | 47,000 compounds, 3% hits | AID 1645857
OTUD3 block = blocks human OTUD3 ubiquitin-rhodamine cleavage; AID 1645858; Q5T2D3; 47,000 compounds, 0.7% hits; purified OTUD3, Ub-rhodamine fluorescence, 2 h; inhibition, % at 25 µM
* hit, by the source's call; i = inactive. Only some compounds are listed: those with a hit (about 11% of all), similar ones and a draw of the others. Rule as the data show it: active = inhibition above about 30%; inactive = the rest.

SMILES	USP17 inh	USP30 block	USP28 block	OTUD3 block
CC(C)=CCC[C@H](C(=O)O)[C@@H]1CC[C@]2(C)C3=C(CC[C@@]12C)[C@@]1(C)CCC(=O)C(C)(C)C1CC3 (stereo partly drawn)	36.3*	31.7*	16.8	11.4
Cn1nc(-c2ccco2)cc1[C@H]1CN2CC[C@H]1C[C@@H]2CNC(=O)Nc1cccc(C#N)c1	26.4	-17.2	-8.7	-14.1
CN(C)[C@@H]1C(=O)C(C(N)=O)=C(O)[C@@]2(O)C(=O)C3=C(O)c4c(O)cccc4[C@@](C)(O)[C@H]3C[C@@H]12	50.8*	-99.0	27.7	24.4
CO[C@H](c1ccccc1)[C@@H]1NC(=O)[C@H](C)NC(=O)[C@H](C[C@@H](C)CO)N(C)C(=O)[C@H]([C@H](O)c2cn(C(C)(C)[C@@H]3CO3)c3ccccc23)NC(=O)[C@H]([C@H](C)C=C(C)C)NC(=O)[C@H](CC(C)C)N(C)C(=O)[C@H](C(C)C)NC1=O	33.0*	18.6	-1.9	19.4
CO[C@H]1[C@@H](O)[C@H](C)O[C@H](O[C@H]2[C@H](Oc3cccc4c(O)c5c(=O)oc6ccc(C)c7c(=O)oc(c34)c5c67)O[C@H](C)[C@H](O)[C@@H]2O)[C@@H]1O	77.5*	-5.8	65.0*	51.4*
NC(=O)CCN1CCC2(CC1)OC(=O)N(Cc1ccccc1)c1ccccc12	-3.0	-20.1	-0.4	0.0
CC[C@@]1(O)C[C@H](O)c2c(cc3c(c2O)C(=O)c2c(O)cccc2C3=O)[C@H]1C(=O)OC	-174.8	i	-210.8	-155.7
C[C@@H]1CC[C@@]2(NC1)OC1CC3C4CC=C5C[C@@H](O)CC[C@]5(C)C4CC[C@]3(C)C1[C@@H]2C (stereo partly drawn)	10.0	10.6	5.3	11.1
CC(C)N(C)C(=O)C1=NOC2(CCNCC2)C1	-29.6	2.9	22.7	25.3
CN(C)[C@@H]1C(=O)C(C(N)=O)=C(O)[C@@]2(O)C(=O)C3=C(O)c4c(O)cccc4[C@@](C)(O)C3[C@H](O)[C@@H]12 (stereo partly drawn)	84.5*	50.4*	87.3*	90.1*
O=C(CNC(=O)c1ccccc1Br)Nc1ccc(Br)cc1C(=O)c1ccccc1	21.7	43.4*	13.9	15.0
CCCCCCC(O)CCCCCC/C=C/[C@H](O)[C@@H](OC(C)=O)[C@H](O)[C@H](N)C(=O)O (stereo partly drawn)	35.4*	-24.1	-3.1	-13.8
O=C(CNC(=O)OCc1ccccc1)Nc1ccc(Br)cc1C(=O)c1ccccc1Cl	77.1*	-6.0	-2.1	14.4
CC1CC[C@@]2(NC1)O[C@H]1C[C@H]3[C@@H]4CC=C5C[C@@H](O)CC[C@]5(C)[C@H]4CC[C@]3(C)[C@H]1[C@@H]2C (stereo partly drawn)	51.7*	37.6*	31.2*	13.7
CCCC1Cc2cc3c(c(O)c2C(=O)O1)-c1c(c(OC)c2oc4c(O[C@H]5C[C@H](O)[C@H](O[C@H]6C[C@H](O)[C@H](O[C@H]7C[C@H](OC)[C@H](O)C(C)O7)C(C)O6)C(C)O5)ccc(O)c4c(=O)c2c1O)[C@H](O)[C@@H]3O (stereo partly drawn)	37.2*	-60.4	1.2	1.0
CC(C)n1[nH]c(=O)c2c1NC(=O)CSC2c1ccc(OCc2ccccc2)cc1 (stereo not drawn)	11.8	2.6	0.0	1.4
Cc1cc(C)cc(-n2c(CSc3ccc(F)cc3)nc3cc(Cl)ccc3c2=O)c1	9.5	10.8	13.2	6.6
COc1ccccc1C1SCC(=O)Nc2c1c(C)nn2C1CCOC(C)(C)C1 (stereo not drawn)	7.2	0.6	-0.4	-7.4
CC(C)=CCCC1(C)C=Cc2c(O)c3c(c(CC=C(C)C)c2O1)O[C@]12C(=C[C@@H]4CC1C(C)(C)O[C@@]2(C/C=C(/C)C(=O)O)C4=O)C3=O (stereo partly drawn)	82.2*	37.0*	89.6*	76.8*
CC(C)N1CC[C@@H]2[C@H](C1)CN2S(=O)(=O)c1cccnc1	-22.6	-35.4	-10.2	-8.4
COc1cc(N2CC[C@@H]3OCCN(C)[C@H]3CC2)ncn1	11.4	33.5*	15.2	15.4
CN1CC[C@H]2CN(C(=O)CC3CCCC3)C[C@H]2C1	-11.0	-6.2	-9.8	-5.9
COc1c(Cl)ccc2c(=O)c3c(oc12)C1=C2[C@@H](OCO1)[C@@H](OC)c1cc4c(c(O)c1[C@@]2(O)[C@H]3O)C(=O)N(C)[C@H](OC)[C@@H]4O	12.4	59.9*	43.3*	31.7*
O=C1Nc2ccccc2C2(CCN(Cc3ccc4c(c3)OCO4)CC2)O1	1.2	18.5	7.6	3.7
CCCCCC(O)c1c(O)cc2c(c1O)C(=O)c1c(O)cc(O)cc1C2=O (stereo not drawn)	57.7*	i	-47.9	-73.8
SMILES	USP17 inh	USP30 block	USP28 block	OTUD3 block
CC(C)=CCc1cccc2[nH]c3c(c12)C[C@@H]1CC[C@@]2(O)[C@@]45O[C@@H]4[C@@H]4O[C@H](C=C(C)C)OC(C)(C)[C@H]4O[C@H]5CC[C@]2(C)[C@@]31C	2.2	-38.8	-9.4	-6.0
CN(C)Cc1c[nH]c2c(OCc3ccccc3)cccc12	8.1	34.9*	45.5*	14.5
Cn1cc(CN2CCC3(CC2)C(=O)N(CC2CC2)c2ccccc23)cn1	6.7	26.1	1.8	15.6
Cc1cc(OC(C)C(=O)N2CCC3(O)CCCCC3C2)c2c3c(c(=O)oc2c1)CCC3 (stereo not drawn)	-7.3	-15.0	-14.2	-10.6
CN(C[C@H]1CN2CC[C@H]1C[C@@H]2CNC(=O)Nc1cccc(F)c1)c1ccccc1	-27.1	39.5*	-3.7	-1.7
Cc1nc2ccccn2c1CC(=O)N1C[C@@H](O)[C@H](N2CCOCC2)C1	-8.7	-39.1	-7.6	10.1
COc1c(Cl)ccc2c(=O)c3c(O)c4c5c(c3oc12)OCO[C@H]5[C@@H](OC)c1cc2c(c(O)c1-4)C(=O)N(C)[C@H](OC)[C@@H]2O	-11.9	64.2*	49.0*	22.9
CCC(CC)n1[nH]c(=O)c2c1NC(=O)CSC2c1ccc2c(c1)OCO2 (stereo not drawn)	64.8*	15.7	27.8	7.7
CC[C@@H](C)C[C@H](C)C(=O)c1c(O)c(OC)c(OC)[nH]c1=O	26.4	20.5	11.8	12.3
COc1ccc(OC)c(-c2c(C#N)c(C)nc3c2N2CCC3CC2)c1	48.6*	43.2*	94.1*	33.3*
N#Cc1cnn2c1NC(c1ccco1)CC2C(F)(F)F (stereo not drawn)	-64.4	-201.0	-43.5	-48.1
Cn1c(=O)c2ncnnc2n(C)c1=O	95.5*	82.9*	96.2*	89.7*
COC(=O)[C@]1(O)O[C@@]2(C(=O)OC)c3c(oc4cc(C)cc(O)c4c3=O)[C@H]3c4c(oc5cc(C)cc(O)c5c4=O)C[C@H]1[C@H]32	53.3*	-7.9	28.8	32.4*
Cc1cccc(COc2ccc(C3SCC(=O)Nc4n[nH]c(C)c43)cc2)c1 (stereo not drawn)	56.1*	20.7	12.6	13.2
O=C(c1cc(Cl)c(Cl)[nH]1)c1cc(Cl)cc(Cl)c1O	10.6	-15.8	8.3	0.7
Cn1cc(CN2C[C@H](OCc3cccnc3)[C@H]3OCCC[C@H]32)cn1	-16.9	8.9	0.8	13.2

Assay outcomes deposited in PubChem by Buhrlage Lab, Dana-Farber Cancer Institute and Novartis Institutes for BioMedical Research (Cambridge, Mass).
